Hits are enriched below; roughly 2.6% of the tested compounds scored in any of these assays.
AmpC inh det = Promiscuous and Specific Inhibitors of AmpC Beta-Lactamase (assay with detergent) | AID 584, 2007 | P00811 | purified AmpC, nitrocefin hydrolysis with detergent | Potency, µM (top dose mostly 28.7 µM) | actives 0.09% (n = 71,000); active means well fitted curve in the direction sought with a large enough effect; inconclusive means small, poorly fitted or top-dose-only effect
Target sequence (P00811 whole entry, looked up): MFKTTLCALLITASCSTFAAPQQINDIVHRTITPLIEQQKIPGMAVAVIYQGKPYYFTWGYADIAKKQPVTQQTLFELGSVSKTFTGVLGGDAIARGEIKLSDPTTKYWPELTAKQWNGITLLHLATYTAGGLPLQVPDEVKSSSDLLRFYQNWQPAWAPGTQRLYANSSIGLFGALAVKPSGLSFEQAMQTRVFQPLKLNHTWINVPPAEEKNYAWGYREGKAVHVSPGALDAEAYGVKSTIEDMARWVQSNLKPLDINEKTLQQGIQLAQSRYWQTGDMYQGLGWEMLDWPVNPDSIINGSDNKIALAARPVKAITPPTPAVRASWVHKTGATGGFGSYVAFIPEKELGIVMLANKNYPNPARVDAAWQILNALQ
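E. coli AmpC (5.3 nM) in 20 mM phosphate pH 7.0 with 0.01% Triton X-100, preincubated 15 min RT with compound; nitrocefin (2 uL of 800 uM stock) hydrolysis followed by 480 nm absorbance every 20 s over 4 min.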
AmpC inh no det = Promiscuous and Specific Inhibitors of AmpC Beta-Lactamase (assay without detergent). AID 585, 2007. actives 1.8% (n = 71,000). Potency, µM (doses to about 28.7 µM). AmpC nitrocefin hydrolysis, absorbance 480 nm, no detergent
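Enzyme, pH 7.0 phosphate. Compound titrations were pre-incubated with AmpC for 15 min at room temperature before nitrocefin (stock 800 uM) addition; product formation was recorded at 480 nm every 20 s for 4 min.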
LT uptake inh = qHTS Assay for Anthrax Lethal Toxin Internalization; actives 0.67% (n = 70,000); Cells, anthrax lethal toxin internalization, FRET ratio (460/530); Potency, µM (top dose mostly 40 µM), actives largely listed as inhibitors; further: nearly all actives have a fitted effect of over 50% in size
Prx2 Sm inh = Schistosoma Mansoni Peroxiredoxins (Prx2) | S. mansoni Prx2 activity coupled to TGR/GSH (TGR is thioredoxin glutathione reductase), NADPH fluorescence loss, qHTS | actives 0.07% (n = 65,000) | AID 448, 2006 | Potency, µM
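Prx2 inhibition was measured as reduced NADPH consumption when electrons flowed from NADPH through TGR and glutathione to Prx2 and H2O2. Plates were read kinetically over 8 min; enzyme reagents were held at 4 deg C during dispensing.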
Hits are given with their value; n = inactive; u = inconclusive; x = not tested or not shown; ! = not confirmed by another sample; [ ] = dose if it differs, or a comment. Unless noted, the call rests on the fitted dose curve.

SMILES | AmpC inh det | AmpC inh no det | LT uptake inh | Prx2 Sm inh
Cn1c(Cn2c(=O)sc3ccccc32)nnc1SCC(=O)N1CCCCCC1 | n | 4µM[single pt active] | u | n
Cc1nn(-c2nc3ccccc3s2)c(C)c1Oc1ccccc1O | n | n | 10µM | n
O=Cc1ccc(OC2C=CC(c3ccccc3)OC2CO)cc1 (centres undefined) | x | x | n[8 µM] | x
CCC(=O)O[C@@]1(C(=O)SCF)[C@@H](C)C[C@H]2[C@@H]3C[C@@H](F)C4=CC(=O)C=C[C@@]4(C)[C@]3(F)[C@@H](O)C[C@]21C | n | n | n[3.58 µM] | n
Cc1ccc(CCNC(=O)C2CCCN(S(=O)(=O)c3cnc[nH]3)C2)cc1 (centres undefined) | n | n | n | n
NC(=O)COc1ccc(=O)n(-c2ccccc2)n1 | n | 4µM[single pt active] | n | n
O=c1c2ccccc2sn1-c1cc(S(=O)(=O)N2CCOCC2)ccc1N1CCOCC1 | n | n | 0.159µM | n
CCC(=O)CC(NC(=O)OC)c1ccccc1 (centres undefined) | x | x | n[8 µM] | x
N=C(N)SCc1ccc(Cl)cc1Cl (tested in a mixture with another compound) | n[5.75 µM] | n[5.75 µM] | n[8 µM] | n
CC(C)c1ccc(C2CC(=O)N3CN(C)CSC3=C2C#N)cc1 (centres undefined) | n | 4µM[single pt active] | n | n
Cc1ccc(NC(=O)C2CCCN2S(=O)(=O)c2ccc3c(c2)CCC(=O)N3)cc1Cl (centres undefined) | n | 4µM[single pt active] | n | n
Cc1ccc(-c2nc(NC(=O)CSc3nnc4scc(-c5ccccc5)n34)ns2)cc1 | n | 3.98µM[single pt active] | u | n
Nc1c(S(=O)(=O)O)cc(S(=O)(=O)O)c2ccc(N=Nc3ccccc3)c(O)c12 | n[5.75 µM] | n[5.75 µM] | n[8 µM] | n
CCCn1c(-c2ccc(F)cc2)nc2c(NC(C)CN(C)C)nc(C)nc21 (centres undefined) | n | n | n | x
COc1ccc(CCNc2nc(C)nc3c2oc2ccccc23)cc1OC | n | n | 10µM | n
Cc1cccc(-c2nc(CS(=O)CC(=O)NC3CCCC3)c(C)o2)c1 (centres undefined) | n | 4µM[single pt active] | n | n
CC(CN(C)Cc1ccccc1)OC(=O)C1COc2ccccc2O1 (centres undefined) | n | 4µM[single pt active] | n | n
COc1ccc(NC(=O)CC2Oc3ccccc3NC2=O)cc1 (centres undefined) | n | 4µM[single pt active] | n | n
CCOC(=O)c1cc2sccc2n1CC(=O)N1c2ccccc2CC1C (centres undefined) | n | 16µM[single pt active] | n | n
CCC(=O)N1CCN(c2ccc(NC(=O)c3cc4ccccc4o3)cc2Cl)CC1 | n | n | 10µM | n
CCOc1ccc(C2CC(c3ccccc3C)n3nc(N)nc3N2)cc1 (centres undefined) | n | n | n | n
Cc1cc(NS(=O)(=O)c2ccc(NC(=O)COc3ccccc3C(C)C)cc2)no1 | n | 3.98µM[single pt active] | n | n
CC(C)CN1CCCC2(CCN(C(=O)c3csnn3)CC2)C1 | n | n | u | n
Cc1nn(C)c(C)c1S(=O)(=O)N1CCCC(C(=O)NC2CCCCCC2)C1 (centres undefined) | n | 4µM[single pt active] | n | n
CCCC/C=C/C(NC(=O)c1ccc(C(F)(F)F)cc1)c1ccccc1 (centres undefined) | n | 15.8µM[single pt active] | n | n
SMILES | AmpC inh det | AmpC inh no det | LT uptake inh | Prx2 Sm inh
CCOc1ccc(-n2c(Cc3cc(=O)[nH]c(=O)[nH]3)nnc2SC(C)C)cc1 | n | n | u | n
OC[C@@H]1O[C@@H](n2cnc3cncnc32)[C@@H](O)[C@H]1O | n | n | n | n
CCC/C=C(\CCC)C(NC(=O)C(C)(C)C)c1ccc(C(=O)OC)cc1 (centres undefined) | n | n | n | n
NC[C@@H](O)CSCc1ccc(Cl)cc1 | n[5.75 µM] | n[5.75 µM] | n[8 µM] | n
O=C(CCc1ccccc1)N1CCN(CCO)CC1 | n | 3.98µM[single pt active] | n | n
O=C(CSc1nnc(-c2ccccc2F)o1)OCc1ccccc1 | n | n | n | n
COC(=O)c1ccc(C(NC(=O)OCc2ccccc2)/C(=C/[C@@H](C)C(=O)Nc2ccccc2)c2cccnc2)cc1 (some centres undefined) | n | n | n | x
Cn1c(=O)n(CC(=O)Nc2ccc(F)cc2)c2ccccc21 | n | n | n | n
O=C(NC1CCN(Cc2ccccc2)CC1)C1COc2ccccc2O1 (centres undefined) | n | n | n | n
CN(C)CCn1nnnc1SCC1=C(C(=O)O)N2C(=O)[C@@H](NC(=O)Cc3csc(N)n3)[C@@H]2SC1 | n | n | n[3.58 µM] | n
CCOC(=O)N1CCN(C(=O)CSc2nnc(Cn3c(=O)sc4ccccc43)n2C)CC1 | n | 4µM[single pt active] | n | n
O=C1Nc2ccccc2C(O)(C(=O)NCc2ccco2)N1c1ccc(Cl)c(Cl)c1 (centres undefined) | n | n | 7.9µM | n
O=C(O)c1ccccc1Nc1cccc(OCc2ccc3ccccc3n2)c1 | n | 15.8µM![single pt active] | 15.8µM! | n
COC(=O)c1cc2sccc2n1CC(=O)N1CCCc2ccccc21 | n | n | 10µM | n
CCOC(=O)c1ccccc1NC1c2ccccc2C(=O)N1c1ccc(C)cn1 (centres undefined) | n | 4µM[single pt active] | u | n
Cn1c(=O)c(=O)n(C)c2cc(S(=O)(=O)N3CCOCC3)ccc21 | n | n | n | n
CCOC(=O)N1CCC(NC(=O)c2ccc3snnc3c2)CC1 | n | 4µM[single pt active] | n | n
Cc1ccc(N2C(=O)c3ccccc3C2Nc2cccnc2)nc1 (centres undefined) | n | 4µM[single pt active] | n | n
Cc1ccc(-n2nnc3ccccc3c2=O)cc1C | n | n | 13µM | x
CC(=O)N1CCC2(CC1)CN(Cc1ccc(C#N)cc1)C2 | n | n | n | n
Nc1nc(C(=O)N2CCOCC2)nn1C(=O)c1ccc(Cl)cc1 | n | 3.98µM[single pt active] | n | n
O=C1[C@@H]2[C@H]3[C@H](O)[C@H](O)C/C(=N/OCc4ccccc4)[C@H]3CC[C@H]2C(=O)N1c1ccc(F)cc1F | x | x | n[1.6 µM] | x
CC(=O)c1cccc(NC(=O)c2cnn3ccccc23)c1 | n | 4µM[single pt active] | n | n
CCC1CCCN1Cn1cnc2c([nH]c3ccc(OC)cc32)c1=O (centres undefined) | n | n | n | n
CC(=O)OCC1=C(C(=O)[O-])N2C(=O)[C@@H](NC(=O)CCC[C@@H](N)C(=O)[O-])[C@@H]2SC1.[Zn+2] | n | n | n | n
Cn1c(Cn2c(=O)sc3ccccc32)nnc1SCC(=O)N1CCOCC1 | n | 4µM[single pt active] | n | n
O=C1CCc2cc(S(=O)(=O)N3CCCC3C(=O)N3CCN(c4ccccc4F)CC3)ccc2N1 (centres undefined) | n | n | n | n
Cc1ccc(N2C(=O)c3ccc(C(=O)NCCN4CCOCC4)cc3C2=O)cc1 | n | n | n | n
C/C(=C(/CCO)SSC[C@@H]1CCCO1)N(C=O)Cc1cnc(C)nc1N | n | n | n[3.58 µM] | n
CCCN1C(=O)c2ccc(C(=O)NCc3ccco3)cc2C1=O | n | n | n | n

Assay outcomes as filed in PubChem BioAssay.
